About 330 (14%) of roughly 2,300 compounds showed activity.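 Rule for the calls: active = median modified Z-score above 1.96; inactive = 1.96 or below.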 Only a sample is shown.
tested on: HepG2 Srxn1-GFP reporter cells (+30 nM CDDO-Me); experiment: Srxn1-GFP intensity median modified Z-score relative to plate median; higher = stronger NRF2 / oxidative stress reporter activation, active = hit call of the paper; conditions: 10 µM; exposure time: 24h
How it was run: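 Values give the median, over replicates, of the modified Z-score of GFP intensity on each plate. HepG2 Srxn1-GFP BAC reporter cells were co-treated for 24 h with an NRF2 activator at 30 nM and compound at 10 μM (≤0.1% DMSO) in three replicate plates, then analysed per cell for cytoplasmic GFP on confocal images with at least 100 cells. Scaling used 1.4826 × median absolute deviation.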

Structure (SMILES) | Srxn1-GFP intensity median modified Z-score
CC(NC(CCc1ccccc1)C(=O)O)C(=O)N1Cc2ccccc2CC1C(=O)O (stereo not drawn) [euspeclibcmpd841] | -0.626 (inactive)
CCC(CCC(C)[C@H]1CCC2C3CC=C4C[C@@H](O)CC[C@]4(C)C3CC[C@@]21C)C(C)C (some centres not stated) [euspeclibcmpd1675] | -0.236 (inactive)
O=C1OC2(c3ccc(O)cc3Oc3cc(O)ccc32)c2ccccc21 [euspeclibcmpd769] | 2.16 (active)
CC(C)C(=O)Nc1ccc([N+](=O)[O-])c(C(F)(F)F)c1 [euspeclibcmpd362] | 3.07 (active)
C[C@@H]1O[C@@H](OC[C@H]2OC(Oc3c(-c4ccc(O)c(O)c4)oc4cc(O)cc(O)c4c3=O)[C@H](O)[C@@H](O)[C@@H]2O)[C@H](O)[C@H](O)[C@H]1O (some centres not stated) [euspeclibcmpd2149] | -0.139 (inactive)
CON=C(C(=O)NC1C(=O)N2C(C(=O)O)=C(COC(N)=O)CSC12)c1ccco1 (configuration not stated) [euspeclibcmpd2072] | -0.532 (inactive)
COc1cc(=NS(=O)(=O)c2ccc(N)cc2)[nH]cn1 [euspeclibcmpd400] | -0.55 (inactive)
O=c1c(O)c(-c2ccc(O)c(O)c2)oc2c(O[C@@H]3O[C@H](CO)[C@H](O)[C@@H](O)[C@H]3O)c(O)cc(O)c12 [euspeclibcmpd1755] | -0.613 (inactive)
CC(C)=CCCC1(C)C=Cc2c(O)c3c(c(CC=C(C)C)c2O1)OC12C(=CC4CC1C(C)(C)OC2(C=CC(C)C(=O)O)C4=O)C3=O (configuration not stated) [euspeclibcmpd1425] | 127 (active)
O=c1c(-c2ccc(O)cc2)coc2c(C3O[C@H](CO)[C@@H](O)[C@H](O)[C@H]3O)c(O)ccc12 (stereo partly drawn) [euspeclibcmpd1715] | -0.564 (inactive)
COc1ccc(SCC(=O)c2ccc(O)cc2O)cc1 | 1.51 (inactive)
CC(=O)OCC(=O)[C@@]1(O)CCC2C3CC=C4CC(=O)CC[C@]4(C)C3[C@@H](O)C[C@@]21C (some centres not stated) [euspeclibcmpd151] | -0.58 (inactive)
N=c1[nH]c(C(CCC(=O)O)C(=O)N=C2C(=O)N3C(C(=O)O)=CCS[C@H]23)cs1 (some centres not stated) [euspeclibcmpd717] | -0.318 (inactive)
NS(=O)(=O)N1CCN(C(=O)OCC(F)(F)F)CC1 | 0.381 (inactive)
CN[C@@H]1C(OC2[C@H](O[C@H]3[C@H](O)[C@@H](O)[C@H](N=C(N)N)[C@@H](O)[C@@H]3N=C(N)N)OC(C)[C@]2(O)CO)OC(CO)C(O)C1O (stereo partly drawn) [euspeclibcmpd500] | 0.194 (inactive)
COCCn1c(SCC(=O)N(C)Cc2ccc(Cl)s2)nc2cc(Cl)ccc21 | 0.575 (inactive)
N[C@@H]1CCCC[C@H]1N [euspeclibcmpd2386] | 1.79 (inactive)
COc1cc(O)c(C(C)=O)c(O)c1 [euspeclibcmpd1561] | 1.48 (inactive)
CC(C=Cc1c(C)c(O)c2ccccc2c1O)=CCC[C@H](C)CCC[C@H](C)CCCC(C)C [euspeclibcmpd621] | -0.697 (inactive)

Structure (SMILES) | Srxn1-GFP intensity median modified Z-score
CC(C)CCCC(C)C1CCC2C3CC[C@H]4C[C@H](O)CC[C@]4(C)C3CC[C@]12C (some centres not stated) [euspeclibcmpd2260] | -0.325 (inactive)
CCOc1cccc(C(=O)c2ccc(O)c(O)c2O)c1 [euspeclibcmpd1514] | -0.219 (inactive)
NC(Cc1cc(I)c(Oc2cc(I)c(O)c(I)c2)c(I)c1)C(=O)O (configuration not stated) [euspeclibcmpd345] | -0.572 (inactive)
COc1ccc2[nH]cc(CCNC(C)=O)c2c1 [euspeclibcmpd1720] | -0.164 (inactive)
CC(CCC(=O)O)C1CCC2C3CCC4CC(O)CCC4(C)C3CC(=O)C12C (configuration not stated) | 0.291 (inactive)
CC(C)=CCOc1ccc2c(=O)c(-c3ccccc3)coc2c1 | 0.352 (inactive)
OCc1cc(O)c2c(O)c3c(O[C@@H]4O[C@H](CO)[C@@H](O)[C@H](O)[C@H]4O)cccc3c(O[C@@H]3O[C@H](CO)[C@@H](O)[C@H](O)[C@H]3O)c2c1 [euspeclibcmpd932] | 0.277 (inactive)
CC1(C)NC(=O)N(c2ccc([N+](=O)[O-])c(C(F)(F)F)c2)C1=O [euspeclibcmpd654] | 0.519 (inactive)
CCOC(=O)CCCCCCCCCCCCC1C=CCC1 (configuration not stated) [euspeclibcmpd2000] | -0.411 (inactive)
COc1ccc(O)cc1 [euspeclibcmpd4] | -0.253 (inactive)
CCCCOc1ccc(CC(O)=NO)cc1 [euspeclibcmpd1071] | 1.55 (inactive)
CCC(C)C(=O)O[C@H]1C[C@@H](C)C=C2C=C[C@H](C)[C@H](CC[C@@H]3C[C@@H](O)CC(=O)O3)[C@H]21 (some centres not stated) [euspeclibcmpd875] | -0.147 (inactive)
CCCOc1ccc(C(=O)OCCN(CC)CC)cc1N [euspeclibcmpd842] | -0.601 (inactive)
Cc1onc(-c2c(Cl)cccc2Cl)c1C(=O)NC1C(=O)N2C1SC(C)(C)C2C(=O)O (configuration not stated) [euspeclibcmpd2174] | -0.262 (inactive)
CC(=O)Oc1ccccc1C(=O)N=c1[nH]cc([N+](=O)[O-])s1 [euspeclibcmpd615] | 2.79 (active)
C[C@]12C=CC(=O)CC1=CCC1C2[C@@H](O)C[C@@]2(C)C1CC[C@]2(O)C(=O)CO (stereo partly drawn) [euspeclibcmpd241] | -0.692 (inactive)
CC(c1ncncc1F)[C@](O)(Cn1cncn1)c1ccc(F)cc1F (some centres not stated) [euspeclibcmpd477] | -0.000648 (inactive)
CC(=O)C1CCC2C3CC=C4C[C@@H](O)CC[C@]4(C)C3CC[C@]12C (stereo partly drawn) [euspeclibcmpd1041] | 0.815 (inactive)
CC=CC1=C(C(=O)O)N2C(=O)C(NC(=O)C(N)c3ccc(O)cc3)C2SC1 (configuration not stated) [euspeclibcmpd754] | 0.0492 (inactive)

Structure (SMILES) | Srxn1-GFP intensity median modified Z-score
S=c1[nH]c2ccccc2s1 [euspeclibcmpd1954] | -0.455 (inactive)
CC[C@H](CCC(C)[C@H]1CCC2C3CCC4C[C@@H](O)CC[C@]4(C)C3CC[C@@]21C)C(C)C (stereo partly drawn) [euspeclibcmpd1543] | -0.389 (inactive)
COc1ccc(-c2coc3c4c(c(CC=C(C)C)c(O)c3c2=O)OC(C)(C)C=C4)cc1 [euspeclibcmpd2167] | -0.398 (inactive)
O=C1/C(=C/c2cccs2)CCC/C1=C\c1cccs1 [euspeclibcmpd465] | 36.6 (active)
COc1cc(OC)c2c(=O)c(O)c(-c3ccc(OC)c(OC)c3)oc2c1 [euspeclibcmpd2117] | -0.572 (inactive)
CN(C)CCCN1c2ccccc2Sc2ccc(Cl)cc21 [euspeclibcmpd59] | 0.609 (inactive)
CC(=O)OCC(=O)[C@@]12OC3(CCCC3)O[C@@H]1CC1C3CC=C4CC(=O)C=C[C@]4(C)[C@@]3(F)[C@@H](O)C[C@@]12C (stereo partly drawn) [euspeclibcmpd606] | -0.413 (inactive)
Cc1cc(/C=C/c2ccc3cc(N(C)C)ccc3[n+]2C)c(C)n1-c1ccccc1 [euspeclibcmpd260] | 28.6 (active)
CC[C@H]1OC(=O)C(C)[C@@H](O[C@H]2C[C@@](C)(OC)[C@@H](O)[C@H](C)O2)[C@H](C)[C@@H](O[C@@H]2O[C@H](C)C[C@H](N(C)C)[C@H]2O)[C@](C)(O)CC(C)C(=O)C(C)[C@@H](O)[C@]1(C)O (some centres not stated) [euspeclibcmpd2296] | -0.138 (inactive)
COc1cc2oc3cc(OC)c(OC)c(CC=C(C)C)c3c(=O)c2c(OC)c1CC=C(C)C [euspeclibcmpd1951] | 13.2 (active)
COCCOC(=O)C1=C(C)N=C(C)C(C(=O)OC(C)C)C1c1cccc([N+](=O)[O-])c1 (stereo not drawn) [euspeclibcmpd585] | 0.492 (inactive)
NC(=O)NC(CCC(=O)O)C(=O)O (stereo not drawn) [euspeclibcmpd1209] | 0.184 (inactive)
COc1cc(C(=O)OCCCN2CCCN(CCCOC(=O)c3cc(OC)c(OC)c(OC)c3)CC2)cc(OC)c1OC [euspeclibcmpd1946] | 6.07 (active)
OCc1c[nH]c2ccccc12 [euspeclibcmpd1454] | 0.00439 (inactive)
C=CCSCC=C [euspeclibcmpd1525] | 2.8 (active)
CC(=O)Nc1cc2ccccc2oc1=O [euspeclibcmpd1797] | 0.241 (inactive)
CCc1ccc2c(O)c3c(O)c4c(c(O)c3cc2c1C(=O)OC)C(=O)C=CC4=O [euspeclibcmpd1950] | 1.63 (inactive)
COc1ccc(-c2cc(=O)c3c(O)cc(OC)c(OC)c3o2)c(OC)c1 [euspeclibcmpd1657] | 0.259 (inactive)
C[C@@H](COc1ccccc1)N[C@H](C)[C@H](O)c1ccc(O)cc1 [euspeclibcmpd167] | 4.4 (active)

Reference: the supplement of paper PMC10498489
